# Laboratory results: the supplement of paper PMC7858590
# ± gives the standard deviation of the averaged measurements. Over roughly 3,800 compounds, “cell shape (eccentricity) Z-score vs DMSO control” has its median near 1.1; the lowest 2% begin near -4.7. For the sample, the lowest values were picked, then their nearest neighbours and some compounds at random.
# System: human monocyte-derived macrophages (M0)
# Assay: cell shape (eccentricity) Z-score vs DMSO control; higher = more elongated, M2-like morphology
# Conditions: 20 µM; 24 h; macrophage state: M0 (M-CSF)
row,SMILES,cell shape (Z-score)
1,COc1ccc(-c2oc3c(CC=C(C)C)c(O[C@@H]4O[C@H](CO)[C@@H](O)[C@H](O)[C@H]4O)cc(O)c3c(=O)c2O[C@@H]2O[C@@H](C)[C@H](O)[C@@H](O)[C@H]2O)cc1,-2.65
2,O=C1C[C@@H](c2ccc(O)c(O)c2)Oc2cc(O[C@@H]3O[C@H](CO)[C@@H](O)[C@H](O)[C@H]3O)cc(O)c21,0.661 ± 1.8
3,NCCCCCc1cnc[nH]1,-0.662
4,CC(CN(C)C)CN1c2ccccc2Sc2ccccc21 (stereo unspecified),-1.29
5,COC(CCc1ccc(O)c(O)c1)CC(=O)CCc1ccc(O)c(O)c1 (stereo unspecified),1.18
6,O=C(O)c1cc2cc(OCc3ccccc3)ccc2[nH]1,1.63
7,Nc1ncnc2c1c(-c1cccc(OCc3ccccc3)c1)cn2[C@H]1C[C@H](CN2CCCC2)C1,6.27
8,CCNC(=O)[C@@H]1CCCN1C(=O)[C@H](CCCNC(=N)N)NC(=O)[C@H](CC(C)C)NC(=O)[C@@H](COC(C)(C)C)NC(=O)[C@H](Cc1ccc(O)cc1)NC(=O)[C@H](CO)NC(=O)[C@H](Cc1c[nH]c2ccccc12)NC(=O)[C@H](Cc1cnc[nH]1)NC(=O)C1CCC(=O)N1 (stereo partly specified),-0.749
9,CS(=O)c1ccc(-c2nc(-c3ccc(F)cc3)c(-c3ccncc3)[nH]2)cc1 (stereo unspecified),3.26
10,COc1cc2c(c(OC)c1OC)-c1cc3c(cc1C[C@H]1C(=O)OC[C@@H]1C2)OCO3,0.816
11,O=C(NOCC(O)CO)c1cc(Br)c(F)c(F)c1Nc1ccc(I)cc1F (stereo unspecified),-0.375
12,CC(C)Cn1cnc2c(N)nc3ccccc3c21,3.03
13,CC1(C)CC[C@]2(C(=O)O[C@@H]3O[C@H](CO)[C@@H](O)[C@H](O)[C@H]3O)CC[C@]3(C)C(=CCC4[C@@]5(C)C[C@@H](O)[C@H](O)[C@](C)(CO)C5CC[C@]43C)C2[C@@H]1O (stereo partly specified),1.6
14,NC(=O)c1ccc(-c2nc(-c3ccc4c(c3)OCCO4)c(-c3ccccn3)[nH]2)cc1,4.12
15,C=C(NC(=O)C(=C)NC(=O)c1csc(C2=N[C@H]3c4csc(n4)[C@H]4NC(=O)c5csc(n5)[C@H]([C@@](C)(O)[C@@H](C)O)NC(=O)[C@H]5CSC(=N5)C(=CC)NC(=O)[C@H]([C@@H](C)O)NC(=O)c5csc(n5)[C@]3(CC2)NC(=O)[C@H](C)NC(=O)C(=C)NC(=O)[C@H](C)NC(=O)[C@H](C(C)CC)N[C@@H]2C=Cc3c([C@H](C)O)cc(nc3[C@H]2O)C(=O)O[C@@H]4C)n1)C(N)=O (stereo partly specified),-6.13
16,Cc1cc2cc3c(C)cc(=O)oc3c(C)c2o1,-4.76
17,N#Cc1nc2c(nc1C#N)-c1ccc(Cl)cc1C2=O,2.23
18,CCCCCCCCc1ccc(-c2ccc(C(=O)O)cc2)cc1,7.84
19,CCCC(=O)Nc1ccc(OCC(O)CNC(C)C)c(C(C)=O)c1 (stereo unspecified),1.65
20,Cc1cc(C)c(CNC(=O)c2cc(-c3ccc(N4CCNCC4)nc3)cc3c2cnn3C(C)C)c(=O)[nH]1,3.48
21,CC(C)C12CC1C(C)(O[C@@H]1O[C@H](CO)[C@@H](O)[C@H](O)[C@H]1O)CC2=O (stereo partly specified),1.52

row,SMILES,cell shape (Z-score)
1,CC1OC(O[C@H]2[C@@H](O)C[C@@]3(C)C(CC[C@]4(C)C3CC=C3[C@@H]5CC(C)(C)CC[C@]5(C(=O)OC5OC(C)C(OC6OCC(OC7OCC(O)C(OC8OCC(O)C(O)C8O)C7O)C(O)C6O)C(O)C5O)CC[C@]34C)[C@]2(C)CO)C(O)C(OC2OC(CO)C(O)C(O)C2O)C1O (stereo partly specified),0.13
2,Cc1cc(Nc2nc(N[C@@H](C)c3ncc(F)cn3)ncc2Cl)n[nH]1,7.45
3,C=C1CCC[C@]2(C)CC[C@@](O)(C(=C)C(=O)O)C[C@@H]12,-0.504
4,CN(C)CCCSC(=N)N,0.27
5,CC1=C(CO)C(=O)OC([C@@H](C)[C@H]2CCC3C4CC=C5C[C@@H](O[C@@H]6O[C@H](CO)[C@@H](O)[C@H](O)[C@H]6O)C[C@H](O)[C@]5(C)C4CC[C@@]32C)C1 (stereo partly specified),1.5
6,NC(COCc1ccccc1)C(=O)O (stereo unspecified),1.15
7,C[C@@H]1O[C@@H](O[C@H]2[C@H](OC(=O)[C@]34CCC(C)(C)C[C@H]3C3=CCC5[C@@]6(C)C[C@H](O)[C@H](O[C@@H]7O[C@H](CO)[C@@H](O)[C@H](O)[C@H]7O)[C@@](C)(CO)C6[C@H](O)C[C@@]5(C)[C@]3(C)CC4)OC[C@H](O)[C@@H]2O)[C@H](O)[C@H](O)[C@H]1O[C@@H]1OC[C@@H](O)[C@H](O[C@@H]2OC[C@](O)(CO)[C@H]2O)[C@H]1O (stereo partly specified),-6.49
8,CC(=O)Oc1cc2c(c(C)c1OC(C)=O)CC=C1[C@@]2(C)CC[C@@]2(C)C3C[C@](C)(C(=O)O)CC[C@]3(C)CC[C@]12C (stereo partly specified),-13.8
9,COc1cc(C)c2c(=O)cc(-c3ccccc3)oc2c1,1.41
10,C[C@@H]1O[C@@H](O[C@@H]2[C@@H](O)[C@H](O[C@@H]3[C@@H](O)[C@@H](O)[C@H](O[C@H]4[C@H](OC(=O)[C@]56CCC(C)(C)C[C@H]5C5=CCC7[C@@]8(C)C[C@H](O)[C@H](O[C@@H]9O[C@H](C(=O)O)[C@@H](O)[C@H](O)[C@H]9O)[C@@](C)(CO)C8[C@H](O)C[C@@]7(C)[C@]5(C)C[C@H]6O)OC[C@H](O)[C@@H]4O)O[C@H]3C)OC[C@H]2O)[C@H](O)[C@H](O)[C@H]1O (stereo partly specified),0.295
11,Cc1c(-c2ccnc(Nc3ccc(N4CCNCC4)cc3)n2)sc(=O)n1C,9.91
12,N=C(N)NCCNS(=O)(=O)c1cccc2cnccc12,5.63
13,CS(=O)(=O)c1ccc(-c2nc(-c3ccc(F)cc3)c(-c3ccncc3)[nH]2)cc1,1.46
14,O=C1c2cccc(O)c2C(=O)c2c(O)cccc21,3.05
15,CC(C)n1cnc2c(NCc3ccccc3O)nc(NCCCO)nc21,3.13
16,C=C1C(=O)O[C@@H]2[C@H]3O[C@]3(C)CC/C=C(/C)CC[C@@H]12,-9.25
17,CC(C)CC1NC(=O)C2CCCN2C1=O (stereo unspecified),2.84
18,COC(=O)C(CCCNC(=N)N)NC(=O)CCCc1c(-c2ccccc2)[nH]c2c(F)cc(F)cc12 (stereo unspecified),6.11
19,CNCCC(Oc1ccc(C(F)(F)F)cc1)c1ccccc1 (stereo unspecified),-4.88
20,O=C1c2ccc(Nc3ccc(F)cc3F)cc2CCc2ccc(OC[C@H](O)CO)cc21,-6.5
